This is part of a sample that, as a whole, favours compounds with a hit. Of some 83,000 tested, about 20% had one in any assay.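 Values shown are percent growth following 48 h exposure of cells in 96-well plates to a single concentration of compound; below 10 was considered active.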 Unmarked numbers belong to inactive results. The source made the active and inactive calls.

Test systems include SK-MEL-2 melanoma; EKVX NSCLC; SN12C renal; UO-31 renal; TK-10 renal; A498 renal; CCRF-CEM leukemia; MOLT-4 leukemia; SR leukemia; RPMI-8226 leukemia; OVCAR-8 ovarian; OVCAR-5 ovarian; OVCAR-4 ovarian; SK-OV-3 ovarian; IGROV1 ovarian; OVCAR-3 ovarian; HS 578T breast; NCI/ADR-RES ovarian.
Common to all, as to experiment: NCI-60 one-dose screen, 48 h (100 = growth as untreated, 0 = no growth, -100 = all killed)
Holding throughout (conditions): 10 µM unless noted

Regarding `CCCCOc1c(N)cccc1C(=O)OCCN(CC)CC`, the growth in the assay with SK-MEL-2 melanoma is 96.6%; in the assay on EKVX NSCLC, 104%; in the assay with SN12C renal, 95.7%; in the assay with UO-31 renal it was 80.8%; in the assay with TK-10 renal, 81.8%; with A498 renal it was 90.5%. For the same molecule, the growth in the assay on CCRF-CEM leukemia is 90.6%; in the assay with MOLT-4 leukemia, 60.2%; in the assay with SR leukemia it was 83.9%; in the assay with RPMI-8226 leukemia it was 123%; with OVCAR-8 ovarian, 92.8%; in the assay with OVCAR-5 ovarian, 113%. The growth in the assay with OVCAR-4 ovarian is 107%; in the assay on SK-OV-3 ovarian it was 108%; in the assay on IGROV1 ovarian it was 104%; in the assay on OVCAR-3 ovarian, 101%; with HS 578T breast, 102%; with NCI/ADR-RES ovarian it was 106%.

Turning to `Cc1ccc2[nH]c3nc4cccnc4c(C)c3c2c1`, the growth in the assay on SK-MEL-2 melanoma was 119%; with EKVX NSCLC it was 9.94% (active); in the assay on SN12C renal, 88.4%; with UO-31 renal, 62.8%; in the assay on TK-10 renal it was 38.7%; in the assay on A498 renal, 92.7%. In addition, the growth was 85.9% in the assay with CCRF-CEM leukemia; 81.9% with MOLT-4 leukemia; 2.59% (active) with SR leukemia; 69.6% in the assay on RPMI-8226 leukemia; 88.3% in the assay on OVCAR-8 ovarian; 59.6% in the assay with OVCAR-5 ovarian. The growth was 87.1% with OVCAR-4 ovarian; 88% in the assay on SK-OV-3 ovarian; 85.8% in the assay on IGROV1 ovarian; 99.8% with OVCAR-3 ovarian; 93.2% in the assay on HS 578T breast; 83.2% with NCI/ADR-RES ovarian.

For the molecule `COc1ccc(Cl)cc1NC(=O)c1cc2c(n1C)-c1nc(NC(=O)C(C)(C)C)sc1CC2`, the growth is 79.7% with SK-MEL-2 melanoma; 76.2% in the assay on EKVX NSCLC; 107% in the assay on SN12C renal; 53.5% with UO-31 renal; 98% in the assay on TK-10 renal; 94% in the assay on A498 renal. Also, the growth is 98.5% in the assay with CCRF-CEM leukemia; 72.5% in the assay on MOLT-4 leukemia; 85.2% with SR leukemia; 83.4% with RPMI-8226 leukemia; 109% with OVCAR-8 ovarian; 104% in the assay with OVCAR-5 ovarian. The growth with OVCAR-4 ovarian is 94.8%; with SK-OV-3 ovarian it was 67.7%; in the assay with IGROV1 ovarian, 98.1%; with OVCAR-3 ovarian it was 105%; in the assay on HS 578T breast, 98.5%; with NCI/ADR-RES ovarian, 93.8%.

With `CCOC(=O)c1noc2c1CCc1c-2cn(Cc2ccc(OC)cc2)c1-c1cc(OC)c(OC)c(OC)c1`, the growth was 35.4% in the assay with SK-MEL-2 melanoma; 48.6% with EKVX NSCLC; 44.7% in the assay on SN12C renal; 30.9% in the assay on UO-31 renal; 68.8% in the assay on TK-10 renal; 56.2% with A498 renal. In addition, the growth is 15% in the assay on CCRF-CEM leukemia; 18.5% with MOLT-4 leukemia; 17.8% with SR leukemia; 24.7% in the assay with RPMI-8226 leukemia; 32.6% with OVCAR-8 ovarian; 71.2% in the assay on OVCAR-5 ovarian. The growth in the assay on OVCAR-4 ovarian is 63.2%; in the assay on SK-OV-3 ovarian it was 65.3%; in the assay with IGROV1 ovarian, 33.2%; with OVCAR-3 ovarian it was 3.47% (active); in the assay with HS 578T breast, 8.37% (active); with NCI/ADR-RES ovarian, 21.9%.

Regarding `COc1ccc(-c2ccc(NC(=O)Nc3cccc(C(F)(F)F)c3)c(C)n2)cc1`, the growth with SK-MEL-2 melanoma is 75.9%; in the assay with EKVX NSCLC it was 41.4%; in the assay with SN12C renal it was 68%; in the assay on UO-31 renal, 55.1%; in the assay with TK-10 renal it was 76.7%; with A498 renal it was 52.1%. Moreover, the growth is 42.9% in the assay with CCRF-CEM leukemia; 33.7% in the assay on MOLT-4 leukemia; 36.3% in the assay on SR leukemia; 22.6% in the assay with RPMI-8226 leukemia; 61.9% with OVCAR-8 ovarian; 83% with OVCAR-5 ovarian. Further, the growth is 42.9% in the assay with OVCAR-4 ovarian; 82.1% in the assay with SK-OV-3 ovarian; 91.3% with IGROV1 ovarian; 41.9% in the assay on OVCAR-3 ovarian; 88.9% in the assay on HS 578T breast; 53.2% with NCI/ADR-RES ovarian.

On to `O=C(O)c1ccc(-n2cc(/C=N/Nc3ccc(Cl)cc3)c(-c3ccc(F)c(F)c3)n2)cc1`, for which the growth with SK-MEL-2 melanoma is 75.5%; with EKVX NSCLC it was 59.7%; with SN12C renal, 93.2%; in the assay on UO-31 renal, 46%; in the assay on TK-10 renal it was 94.1%; in the assay with A498 renal it was 49.9%. The growth with CCRF-CEM leukemia is 32.3%; in the assay with MOLT-4 leukemia, 37.6%; in the assay with SR leukemia it was 68.9%; with RPMI-8226 leukemia, 24%; in the assay on OVCAR-8 ovarian it was 86.6%; with OVCAR-5 ovarian it was 83.7%. The growth in the assay on OVCAR-4 ovarian was 80.3%; in the assay on SK-OV-3 ovarian, 100%; in the assay with IGROV1 ovarian it was 79.2%; with OVCAR-3 ovarian it was 75.2%; in the assay with HS 578T breast, 84.5%; with NCI/ADR-RES ovarian it was 73.1%.

As for `COc1ccc2c(c1)OC(N)=C(C#N)C2c1ccc(F)c(F)c1` (centres undefined), the growth is 32.9% in the assay on SK-MEL-2 melanoma; 49.2% with EKVX NSCLC; 54.7% in the assay with SN12C renal; 52.8% with UO-31 renal; 70.5% in the assay with TK-10 renal; 9.88% (active) with A498 renal. Further, the growth with CCRF-CEM leukemia is 14.9%; with MOLT-4 leukemia, 28.2%; in the assay on SR leukemia, 12.2%; with RPMI-8226 leukemia it was 7.58% (active); in the assay with OVCAR-8 ovarian, 33.9%; in the assay on OVCAR-5 ovarian, 51.6%. Further, the growth was 73.6% with OVCAR-4 ovarian; 29% with SK-OV-3 ovarian; 53.5% with IGROV1 ovarian; 15.6% in the assay on OVCAR-3 ovarian; 35.7% in the assay on HS 578T breast; 17.9% in the assay with NCI/ADR-RES ovarian.

For `COc1ccc(-c2ccc(NC(=O)Nc3ccc(Cl)c(C(F)(F)F)c3)c(C)n2)cc1`, the growth with SK-MEL-2 melanoma is 62.1%; in the assay on EKVX NSCLC, 49.2%; in the assay on SN12C renal it was 57.4%; in the assay with UO-31 renal it was 39.3%; in the assay with TK-10 renal, 65.9%; in the assay with A498 renal, 57.7%. For the same molecule, the growth in the assay on CCRF-CEM leukemia was 29.9%; in the assay with MOLT-4 leukemia, 24.6%; with SR leukemia, 35.7%; in the assay with RPMI-8226 leukemia, 9.87% (active); in the assay with OVCAR-8 ovarian it was 57.4%; with OVCAR-5 ovarian, 89.1%. The growth in the assay with OVCAR-4 ovarian was 45.1%; in the assay on SK-OV-3 ovarian it was 68.1%; with IGROV1 ovarian, 52.9%; with OVCAR-3 ovarian, 27.6%; in the assay with HS 578T breast, 77%; in the assay on NCI/ADR-RES ovarian, 49.8%.

The values are drawn from PubChem BioAssay (NCI).
